Columns and labels:
[1] = biological target: High affinity nerve growth factor receptor (Homo sapiens) (UniProt P04629); conditions: at 1 µM;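 further: each value is the mean percent inhibition of TRKA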
[2] = biological target: BDNF/NT-3 growth factors receptor (Homo sapiens) (UniProt Q16620); conditions: at 0.1 µM
[3] = biological target: BDNF/NT-3 growth factors receptor (Homo sapiens) (UniProt Q16620); conditions: at 1 µM
[4] = biological target: NT-3 growth factor receptor (Homo sapiens) (UniProt Q16288); conditions: at 0.1 µM
[5] = biological target: NT-3 growth factor receptor (Homo sapiens) (UniProt Q16288); conditions: at 1 µM
[6] = biological target: T1, Tyrosine-protein kinase TXK (Homo sapiens) (UniProt P42681); conditions: at 0.1 µM
T1 sequence (whole entry): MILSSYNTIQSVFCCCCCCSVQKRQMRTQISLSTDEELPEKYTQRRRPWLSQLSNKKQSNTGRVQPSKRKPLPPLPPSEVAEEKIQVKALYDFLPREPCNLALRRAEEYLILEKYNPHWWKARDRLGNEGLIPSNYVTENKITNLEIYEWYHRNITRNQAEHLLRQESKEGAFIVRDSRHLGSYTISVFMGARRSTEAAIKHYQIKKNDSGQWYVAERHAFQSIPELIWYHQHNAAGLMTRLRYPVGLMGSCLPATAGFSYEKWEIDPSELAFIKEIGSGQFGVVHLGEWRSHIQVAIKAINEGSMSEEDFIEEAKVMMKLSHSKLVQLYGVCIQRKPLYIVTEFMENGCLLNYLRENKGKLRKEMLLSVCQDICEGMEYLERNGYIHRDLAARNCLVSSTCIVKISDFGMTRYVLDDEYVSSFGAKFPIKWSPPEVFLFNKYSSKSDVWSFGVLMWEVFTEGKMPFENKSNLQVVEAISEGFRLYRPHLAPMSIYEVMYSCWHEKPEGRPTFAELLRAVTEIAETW

[7] = biological target: T1, Tyrosine-protein kinase TXK (Homo sapiens); conditions: at 1 µM
[8] = biological target: Non-receptor tyrosine-protein kinase TYK2 (Homo sapiens) (UniProt P29597); conditions: at 0.1 µM;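 further: each value is a mean of the inhibition readings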
[9] = biological target: T2, Dual specificity protein kinase TTK (Homo sapiens) (UniProt P33981); conditions: at 1 µM;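 further: reported figures are mean TTK inhibition at 1 µM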
T2 sequence (whole entry): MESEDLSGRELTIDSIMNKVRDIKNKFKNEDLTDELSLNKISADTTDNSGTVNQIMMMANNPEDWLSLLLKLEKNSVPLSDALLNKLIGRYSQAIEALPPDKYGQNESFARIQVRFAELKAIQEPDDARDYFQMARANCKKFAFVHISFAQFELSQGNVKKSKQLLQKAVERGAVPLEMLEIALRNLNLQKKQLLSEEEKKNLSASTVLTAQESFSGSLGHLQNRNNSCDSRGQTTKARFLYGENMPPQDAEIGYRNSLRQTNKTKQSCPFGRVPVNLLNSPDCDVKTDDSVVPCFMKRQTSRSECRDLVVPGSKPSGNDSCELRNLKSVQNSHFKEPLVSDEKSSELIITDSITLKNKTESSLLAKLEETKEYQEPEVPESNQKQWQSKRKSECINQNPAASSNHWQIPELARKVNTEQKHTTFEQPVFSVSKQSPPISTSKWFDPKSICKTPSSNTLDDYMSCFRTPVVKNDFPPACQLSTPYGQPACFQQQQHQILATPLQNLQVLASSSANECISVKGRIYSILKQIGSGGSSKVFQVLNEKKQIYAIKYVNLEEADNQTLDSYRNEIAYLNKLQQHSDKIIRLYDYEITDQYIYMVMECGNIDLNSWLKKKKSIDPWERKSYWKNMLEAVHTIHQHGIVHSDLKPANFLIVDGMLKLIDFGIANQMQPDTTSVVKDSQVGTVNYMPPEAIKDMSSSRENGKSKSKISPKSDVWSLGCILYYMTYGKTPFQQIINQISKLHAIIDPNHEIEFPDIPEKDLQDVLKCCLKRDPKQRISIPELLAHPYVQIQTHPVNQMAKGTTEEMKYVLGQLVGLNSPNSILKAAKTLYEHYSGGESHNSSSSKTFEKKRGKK

[10] = biological target: T3, Aurora kinase A (Homo sapiens) (UniProt O14965); conditions: at 0.1 µM
T3 sequence (whole entry): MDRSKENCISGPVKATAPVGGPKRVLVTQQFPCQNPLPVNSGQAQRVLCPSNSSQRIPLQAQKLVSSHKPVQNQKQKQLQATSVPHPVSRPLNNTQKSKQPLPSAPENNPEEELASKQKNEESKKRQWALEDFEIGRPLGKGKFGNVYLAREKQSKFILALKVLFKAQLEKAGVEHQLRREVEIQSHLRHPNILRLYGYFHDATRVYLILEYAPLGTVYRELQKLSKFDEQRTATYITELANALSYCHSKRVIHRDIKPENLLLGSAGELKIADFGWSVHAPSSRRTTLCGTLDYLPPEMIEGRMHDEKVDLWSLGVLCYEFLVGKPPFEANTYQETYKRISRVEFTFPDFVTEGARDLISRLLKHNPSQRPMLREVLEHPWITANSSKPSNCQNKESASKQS

[11] = biological target: T3, Aurora kinase A (Homo sapiens); conditions: at 1 µM
[12] = biological target: Aurora kinase B (Homo sapiens) (UniProt Q96GD4); conditions: at 0.1 µM
[13] = biological target: Aurora kinase B (Homo sapiens) (UniProt Q96GD4); conditions: at 1 µM
[14] = biological target: T4, Aurora kinase C (Homo sapiens) (UniProt Q9UQB9); conditions: at 0.1 µM
T4 sequence (whole entry): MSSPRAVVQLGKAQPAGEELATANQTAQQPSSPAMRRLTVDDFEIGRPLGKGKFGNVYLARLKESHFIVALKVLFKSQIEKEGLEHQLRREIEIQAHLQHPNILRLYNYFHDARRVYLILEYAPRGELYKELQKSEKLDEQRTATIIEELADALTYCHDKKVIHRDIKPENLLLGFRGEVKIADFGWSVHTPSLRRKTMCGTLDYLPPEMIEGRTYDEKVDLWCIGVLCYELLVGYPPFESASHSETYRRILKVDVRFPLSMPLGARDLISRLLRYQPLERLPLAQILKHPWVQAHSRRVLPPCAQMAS

[15] = biological target: T4, Aurora kinase C (Homo sapiens); conditions: at 1 µM
[16] = biological target: Serine/threonine-protein kinase 10 (Homo sapiens) (UniProt O94804); conditions: at 0.1 µM
[17] = biological target: Serine/threonine-protein kinase 10 (Homo sapiens) (UniProt O94804); conditions: at 1 µM
[18] = biological target: T5, Mitogen-activated protein kinase kinase kinase kinase 2 (Homo sapiens) (UniProt Q12851); conditions: at 0.1 µM
T5 sequence (whole entry): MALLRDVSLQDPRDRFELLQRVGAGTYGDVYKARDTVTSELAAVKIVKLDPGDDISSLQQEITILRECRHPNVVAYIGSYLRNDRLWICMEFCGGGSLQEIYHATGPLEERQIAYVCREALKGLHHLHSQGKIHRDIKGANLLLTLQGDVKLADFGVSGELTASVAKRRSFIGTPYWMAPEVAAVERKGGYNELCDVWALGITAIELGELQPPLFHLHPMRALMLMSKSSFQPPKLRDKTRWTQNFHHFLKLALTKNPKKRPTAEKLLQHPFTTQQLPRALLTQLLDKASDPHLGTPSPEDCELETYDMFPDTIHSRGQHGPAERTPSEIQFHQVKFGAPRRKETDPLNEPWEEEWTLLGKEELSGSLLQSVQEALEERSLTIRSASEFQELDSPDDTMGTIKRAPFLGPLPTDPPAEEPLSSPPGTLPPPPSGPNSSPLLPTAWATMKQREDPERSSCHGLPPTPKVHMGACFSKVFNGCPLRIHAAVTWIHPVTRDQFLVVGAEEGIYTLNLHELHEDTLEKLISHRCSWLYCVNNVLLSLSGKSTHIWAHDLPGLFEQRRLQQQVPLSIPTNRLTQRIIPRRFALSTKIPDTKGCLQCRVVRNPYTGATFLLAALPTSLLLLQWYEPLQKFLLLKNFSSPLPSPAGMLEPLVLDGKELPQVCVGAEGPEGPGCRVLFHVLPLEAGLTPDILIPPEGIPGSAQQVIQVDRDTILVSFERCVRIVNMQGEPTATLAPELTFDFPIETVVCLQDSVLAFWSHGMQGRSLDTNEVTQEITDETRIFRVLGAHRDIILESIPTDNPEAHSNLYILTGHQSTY

[19] = biological target: T5, Mitogen-activated protein kinase kinase kinase kinase 2 (Homo sapiens); conditions: at 1 µM
[20] = biological target: Mitogen-activated protein kinase kinase kinase kinase 4 (Homo sapiens) (UniProt O95819); conditions: at 0.1 µM
Mitogen-activated protein kinase kinase kinase kinase 4 (Homo sapiens), sequence (O95819 2-1239 limits assumed): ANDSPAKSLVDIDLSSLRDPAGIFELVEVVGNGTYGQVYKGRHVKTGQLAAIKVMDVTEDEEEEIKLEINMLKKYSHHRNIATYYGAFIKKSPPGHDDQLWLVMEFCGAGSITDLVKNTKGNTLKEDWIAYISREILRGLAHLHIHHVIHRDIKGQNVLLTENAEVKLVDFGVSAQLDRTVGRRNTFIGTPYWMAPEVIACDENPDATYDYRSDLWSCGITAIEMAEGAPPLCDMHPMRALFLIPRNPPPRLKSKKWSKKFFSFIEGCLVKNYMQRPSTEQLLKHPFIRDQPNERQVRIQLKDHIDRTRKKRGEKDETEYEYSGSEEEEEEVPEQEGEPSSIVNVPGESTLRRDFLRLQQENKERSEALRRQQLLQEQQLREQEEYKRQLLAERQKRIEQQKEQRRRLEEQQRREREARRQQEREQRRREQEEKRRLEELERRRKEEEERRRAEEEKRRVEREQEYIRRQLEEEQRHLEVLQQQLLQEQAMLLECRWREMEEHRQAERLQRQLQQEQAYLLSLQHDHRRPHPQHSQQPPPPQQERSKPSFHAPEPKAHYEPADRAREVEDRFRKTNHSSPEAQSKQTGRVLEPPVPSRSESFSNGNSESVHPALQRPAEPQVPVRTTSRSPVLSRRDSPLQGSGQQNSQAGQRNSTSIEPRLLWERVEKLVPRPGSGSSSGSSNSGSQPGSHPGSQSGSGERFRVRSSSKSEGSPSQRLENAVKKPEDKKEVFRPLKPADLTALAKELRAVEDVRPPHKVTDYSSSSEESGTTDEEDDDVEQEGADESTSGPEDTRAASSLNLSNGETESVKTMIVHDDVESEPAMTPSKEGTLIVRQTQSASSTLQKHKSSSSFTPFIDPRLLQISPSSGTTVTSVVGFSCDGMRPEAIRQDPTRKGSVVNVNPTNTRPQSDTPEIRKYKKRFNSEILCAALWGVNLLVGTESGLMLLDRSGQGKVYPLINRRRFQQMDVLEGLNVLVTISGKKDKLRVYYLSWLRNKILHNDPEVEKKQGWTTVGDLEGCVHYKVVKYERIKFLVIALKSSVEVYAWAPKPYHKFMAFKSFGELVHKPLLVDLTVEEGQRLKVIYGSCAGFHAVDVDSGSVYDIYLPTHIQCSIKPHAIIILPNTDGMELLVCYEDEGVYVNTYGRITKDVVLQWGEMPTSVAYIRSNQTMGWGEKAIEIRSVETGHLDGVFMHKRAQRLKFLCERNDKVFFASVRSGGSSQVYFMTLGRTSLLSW

NT-3 growth factor receptor (Homo sapiens), sequence (Q16288 32-839 limits assumed): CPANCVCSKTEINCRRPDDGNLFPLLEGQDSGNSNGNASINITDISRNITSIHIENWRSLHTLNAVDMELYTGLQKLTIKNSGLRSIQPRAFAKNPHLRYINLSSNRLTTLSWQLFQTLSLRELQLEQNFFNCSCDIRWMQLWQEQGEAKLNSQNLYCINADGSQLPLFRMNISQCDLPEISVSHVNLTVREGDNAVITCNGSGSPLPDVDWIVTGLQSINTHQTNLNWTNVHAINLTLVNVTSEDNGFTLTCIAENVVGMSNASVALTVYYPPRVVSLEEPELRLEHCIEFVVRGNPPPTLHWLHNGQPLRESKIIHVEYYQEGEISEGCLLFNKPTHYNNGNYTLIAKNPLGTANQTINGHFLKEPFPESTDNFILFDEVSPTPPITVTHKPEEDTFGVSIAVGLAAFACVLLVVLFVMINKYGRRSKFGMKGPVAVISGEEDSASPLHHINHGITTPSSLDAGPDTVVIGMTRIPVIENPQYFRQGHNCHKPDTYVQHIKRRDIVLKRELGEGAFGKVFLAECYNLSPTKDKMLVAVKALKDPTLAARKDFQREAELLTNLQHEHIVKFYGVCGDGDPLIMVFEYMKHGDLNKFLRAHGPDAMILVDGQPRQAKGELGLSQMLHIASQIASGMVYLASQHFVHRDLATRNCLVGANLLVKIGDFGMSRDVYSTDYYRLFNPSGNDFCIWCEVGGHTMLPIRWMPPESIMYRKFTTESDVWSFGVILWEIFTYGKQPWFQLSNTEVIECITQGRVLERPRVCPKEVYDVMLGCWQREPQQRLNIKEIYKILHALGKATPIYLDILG
High affinity nerve growth factor receptor (Homo sapiens), sequence (P04629 33-796 limits assumed): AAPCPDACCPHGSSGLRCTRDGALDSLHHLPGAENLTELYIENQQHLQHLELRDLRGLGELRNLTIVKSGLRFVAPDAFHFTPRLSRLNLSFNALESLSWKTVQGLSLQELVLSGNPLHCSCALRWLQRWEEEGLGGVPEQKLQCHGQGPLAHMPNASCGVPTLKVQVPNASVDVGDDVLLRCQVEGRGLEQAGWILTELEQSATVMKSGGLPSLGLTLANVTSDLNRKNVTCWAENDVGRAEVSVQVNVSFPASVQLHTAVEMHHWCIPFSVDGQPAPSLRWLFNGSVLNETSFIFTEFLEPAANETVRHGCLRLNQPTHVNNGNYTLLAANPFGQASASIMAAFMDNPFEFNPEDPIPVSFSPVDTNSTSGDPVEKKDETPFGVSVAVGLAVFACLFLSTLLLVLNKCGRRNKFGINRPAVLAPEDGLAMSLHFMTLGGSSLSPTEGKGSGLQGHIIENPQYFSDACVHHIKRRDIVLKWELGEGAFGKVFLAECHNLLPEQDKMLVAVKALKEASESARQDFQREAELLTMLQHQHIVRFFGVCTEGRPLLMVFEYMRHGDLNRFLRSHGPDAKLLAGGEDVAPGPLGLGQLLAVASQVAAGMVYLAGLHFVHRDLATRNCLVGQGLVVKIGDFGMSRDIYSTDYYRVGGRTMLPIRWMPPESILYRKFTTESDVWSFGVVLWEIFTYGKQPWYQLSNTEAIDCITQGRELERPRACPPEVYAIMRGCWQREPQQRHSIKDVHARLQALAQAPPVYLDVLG
Aurora kinase B (Homo sapiens), sequence (Q96GD4 whole entry): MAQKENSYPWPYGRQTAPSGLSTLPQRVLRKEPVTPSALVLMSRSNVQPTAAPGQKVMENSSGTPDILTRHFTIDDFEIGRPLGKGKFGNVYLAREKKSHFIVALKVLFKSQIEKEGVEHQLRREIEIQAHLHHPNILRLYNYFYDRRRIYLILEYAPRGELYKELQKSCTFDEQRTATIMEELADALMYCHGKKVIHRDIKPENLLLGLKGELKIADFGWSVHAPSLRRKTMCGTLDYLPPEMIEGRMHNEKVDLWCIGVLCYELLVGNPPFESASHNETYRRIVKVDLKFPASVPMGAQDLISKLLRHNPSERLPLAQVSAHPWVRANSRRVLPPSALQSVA
Serine/threonine-protein kinase 10 (Homo sapiens), sequence (O94804 whole entry, looked up): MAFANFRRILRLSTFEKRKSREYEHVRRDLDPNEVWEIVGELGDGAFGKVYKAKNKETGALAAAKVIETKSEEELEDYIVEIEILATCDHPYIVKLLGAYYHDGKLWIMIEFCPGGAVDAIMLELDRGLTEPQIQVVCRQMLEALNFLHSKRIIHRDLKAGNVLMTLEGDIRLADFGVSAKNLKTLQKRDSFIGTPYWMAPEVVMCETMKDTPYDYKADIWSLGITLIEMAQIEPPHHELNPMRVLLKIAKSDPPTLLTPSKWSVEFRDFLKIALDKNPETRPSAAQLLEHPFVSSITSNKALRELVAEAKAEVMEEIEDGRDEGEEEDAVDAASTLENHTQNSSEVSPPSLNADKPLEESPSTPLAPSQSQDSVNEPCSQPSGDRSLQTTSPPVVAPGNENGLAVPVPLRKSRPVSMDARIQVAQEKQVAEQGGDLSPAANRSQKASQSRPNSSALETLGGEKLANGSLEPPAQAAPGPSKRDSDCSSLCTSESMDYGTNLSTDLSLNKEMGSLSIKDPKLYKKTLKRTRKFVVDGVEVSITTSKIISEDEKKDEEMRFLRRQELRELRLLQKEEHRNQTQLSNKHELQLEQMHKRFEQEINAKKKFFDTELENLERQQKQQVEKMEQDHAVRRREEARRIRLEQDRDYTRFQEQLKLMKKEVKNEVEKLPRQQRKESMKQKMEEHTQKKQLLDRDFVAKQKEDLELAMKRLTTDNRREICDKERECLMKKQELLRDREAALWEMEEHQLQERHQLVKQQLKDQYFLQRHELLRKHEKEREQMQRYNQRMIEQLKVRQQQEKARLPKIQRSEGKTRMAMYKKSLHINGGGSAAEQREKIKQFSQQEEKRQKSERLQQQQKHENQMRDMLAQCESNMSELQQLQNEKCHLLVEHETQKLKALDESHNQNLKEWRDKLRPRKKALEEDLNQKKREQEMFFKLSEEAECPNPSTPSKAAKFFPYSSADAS
BDNF/NT-3 growth factors receptor (Homo sapiens), sequence (Q16620 32-822 limits assumed): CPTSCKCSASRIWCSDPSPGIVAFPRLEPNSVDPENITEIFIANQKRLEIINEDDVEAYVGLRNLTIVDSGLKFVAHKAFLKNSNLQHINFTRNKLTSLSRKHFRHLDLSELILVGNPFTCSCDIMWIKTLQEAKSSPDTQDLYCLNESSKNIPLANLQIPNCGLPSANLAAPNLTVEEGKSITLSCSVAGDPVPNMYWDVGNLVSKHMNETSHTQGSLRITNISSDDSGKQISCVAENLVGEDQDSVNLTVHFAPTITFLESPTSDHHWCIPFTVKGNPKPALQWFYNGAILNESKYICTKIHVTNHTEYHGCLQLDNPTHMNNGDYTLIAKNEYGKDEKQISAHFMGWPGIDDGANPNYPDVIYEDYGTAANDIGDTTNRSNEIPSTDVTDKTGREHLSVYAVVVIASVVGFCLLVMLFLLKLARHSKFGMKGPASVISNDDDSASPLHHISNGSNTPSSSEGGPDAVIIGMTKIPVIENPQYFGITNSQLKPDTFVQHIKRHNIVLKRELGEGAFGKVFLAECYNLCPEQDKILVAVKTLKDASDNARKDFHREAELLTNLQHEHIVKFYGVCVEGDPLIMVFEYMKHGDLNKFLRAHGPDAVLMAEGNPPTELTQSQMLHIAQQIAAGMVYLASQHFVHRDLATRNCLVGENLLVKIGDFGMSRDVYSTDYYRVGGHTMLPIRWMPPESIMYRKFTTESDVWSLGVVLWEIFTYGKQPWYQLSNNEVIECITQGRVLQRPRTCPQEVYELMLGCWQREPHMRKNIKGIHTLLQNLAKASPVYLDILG

SMILES	inhibition [1]	inhibition [2]	inhibition [3]	inhibition [4]	inhibition [5]	inhibition [6]	inhibition [7]	inhibition [8]	inhibition [9]	inhibition [10]	inhibition [11]	inhibition [12]	inhibition [13]	inhibition [14]	inhibition [15]	inhibition [16]	inhibition [17]	inhibition [18]	inhibition [19]	inhibition [20]
Cc1cc(O)cc(C)c1/C=C/c1cncc(-c2nn[nH]n2)c1	3.5%	3.7%	3.06%	3.61%	8.05%	5.73%	45.3%	-2.89%	11.1%	-1.67%	-0.41%	-2.87%	1.12%	-3.31%	-0.15%	5.3%	39.7%	1.25%	5.33%	8.4%
CCCN1CCC=C(c2ccc(Nc3nc(Nc4ccccc4C(N)=O)c4cc[nH]c4n3)c(C)c2)C1	6.59%	3.01%	6.47%	2.46%	3.13%	6.59%	13.1%	-5.21%	70.7%	6.15%	32.6%	5.03%	12.8%	1.85%	13.7%	8.52%	14.9%	6.05%	35.5%	19.2%
O=C1NC(=O)C(c2ccccc2Cl)=C1Nc1cccc(O)c1	0.59%	1.19%	1.88%	0.46%	4.4%	3.39%	4.53%	-5.26%	-9.72%	3.17%	11.6%	2.88%	7.74%	1.84%	7.14%	8.75%	49.3%	1.12%	2.09%	3.71%
COC(=O)Nc1nc2cc(Oc3cccc(NC(=O)Nc4cc(C(F)(F)F)ccc4F)c3)ccc2[nH]1	-0.96%	-0.54%	2.43%	-0.83%	5.81%	2.14%	2.8%	1.53%	0.75%	1.04%	1.22%	-1.59%	-0.29%	0.03%	4.29%	4.04%	12.5%	1.34%	3.06%	3.21%
COC(=O)Nc1nc2cc(Oc3ccc(NC(=O)Nc4cccc(C(=O)O)c4)cc3)ccc2[nH]1	3.47%	0.82%	1.02%	1.95%	3.8%	-2.97%	1.48%	1.17%	9.64%	-1.89%	12.8%	-1.26%	9.37%	0.03%	37.7%	0.65%	7.1%	0.68%	1.11%	0.99%
CC(=O)Nc1cccc(C#Cc2cncnc2Nc2ccc(OCc3cccc(F)c3)c(Cl)c2)n1	-2.48%	-1.79%	0.05%	-0.41%	4.04%	0.96%	0.46%	4.58%	10.8%	-0.41%	2.65%	3.23%	1.96%	3.46%	-5.73%	4.04%	14.4%	2.81%	2.04%	-0.3%
CC1=C(C(=O)Nc2ccc3[nH]ncc3c2)C(c2ccc(Cl)c(Cl)c2)CC(=O)N1 (stereo not given)	0.57%	1.67%	-0.28%	2.34%	1.92%	1.64%	0.6%	0.3%	7.89%	9.43%	70.2%	1.32%	19.5%	3.19%	28.2%	3.78%	5.17%	-1.16%	1.61%	2.18%
CS(=O)(=O)CCNCc1ccc(-c2ccc3ncnc(Nc4ccc(OCc5ccccc5)c(Cl)c4)c3c2)o1	4.84%	2.92%	2.87%	1.98%	2.17%	1.26%	1.47%	1.67%	6.09%	0.56%	1.2%	2.22%	10.4%	1.18%	7.9%	1.97%	8.82%	3.3%	7.74%	2.21%
CN(C)c1cc2c(Nc3ccc4nc(Cc5ccccc5)[nH]c4c3)ncnc2cn1	3.31%	3.89%	2.87%	3.93%	4.24%	8.4%	13.7%	-8.04%	32.2%	3.28%	11.5%	6.09%	27.4%	5.94%	40.3%	6.78%	14.4%	1.35%	2.07%	7.88%
Nc1ncnc2occ(-c3ccc(NC(=O)Nc4cccc(C(F)(F)F)c4)cc3)c12	96.5%	59.4%	91.1%	58.9%	88.9%	-1.65%	5.17%	-3.69%	18.1%	9.27%	60.4%	30.7%	66.7%	42.5%	88.8%	26.4%	67.9%	28.7%	59.2%	2.65%
NC(=O)c1cccc(Nc2nccc(Nc3cccc4[nH]ncc34)n2)c1	6.83%	0.06%	14.1%	1.25%	12.9%	15.8%	55.1%	4.66%	9.28%	36.4%	96.8%	24.5%	73.7%	39.2%	100%	-1.55%	31.9%	2.55%	24.3%	2.67%
COc1cccc(-n2ncc3c(N/N=C/c4cccc(F)c4)ncnc32)c1	3.57%	2.75%	6.27%	2.97%	7.58%	-0.86%	1.52%	-0.2%	10.5%	-2.23%	16.9%	-1%	7.83%	-2.12%	1.75%	3.91%	11.8%	1.55%	4.59%	7.45%
CCn1c(-c2nonc2N)nc2cncc(C(=O)N3CCNCC3)c21	4.86%	3.21%	4.35%	3.96%	4.33%	7.08%	5.49%	-1.93%	12.5%	5.21%	2.9%	3.66%	4.51%	-0.51%	1.12%	10.8%	8.24%	1.51%	2.14%	3.11%
